# KB-3-1 tox: qHTS assay for MDR1-selective chemotherapeutics: Primary screen using the parental adenocarcinoma cell KB-3-1; Potency, µM (titrated, usually from 46.1 µM), hits mostly cytotoxic; 400,000 compounds, 1.4% hits; KB-3-1 viability, CellTiter-Glo ATP luminescence, 72 h; AID 1347075, 2019; note: % is set by controls: 0 for no effect and ±100 for the full control effect; nearly all actives have a fitted effect of over 60% in size
#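 Cells are dispensed, compounds pinned in, plates held at 37 °C for 72 h, then CellTiter-Glo is added and luminescence read after 10 minutes. Cell line: parental KB-3-1 in phenol-red-free DMEM, 10% FBS.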
# RGS4 inhibitor: Inhibitors of Regulator of G Protein Signaling (RGS) 4: qHTS | Regulator of G-protein signaling 4 (Homo sapiens), P49798 | Transcreener GDP fluorescence polarization, RGS4-accelerated GTP hydrolysis | Potency, µM (top dose mostly 114 µM), for the others: at the highest dose activity change, negative = inhibition, most hits filed as inhibitors | 390,000 compounds, 0.039% hits | AID 504845, 2011; note: % is set by controls: 0 for no effect and ±100 for the full control effect; nearly all actives have a fitted effect of over 75% in size
# Target sequence (P49798 whole entry, looked up): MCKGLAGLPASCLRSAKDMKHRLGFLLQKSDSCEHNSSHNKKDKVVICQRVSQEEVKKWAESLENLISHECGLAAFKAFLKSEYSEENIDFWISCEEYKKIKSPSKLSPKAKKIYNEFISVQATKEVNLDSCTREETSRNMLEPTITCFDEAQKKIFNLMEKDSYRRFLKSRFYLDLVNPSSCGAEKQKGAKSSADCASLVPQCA
#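 MLSMR compounds (23 nl, pin-transferred) preincubated 10 min at room temperature with a 500nM (2x) first reagent, then RGS4 at 900nM (2x) plus Transcreener GDP mix added; fluorescence polarization (620/688 nm) read before and after 90 min at 30 °C.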
# KB-V1 cytotox: qHTS assay for MDR1-selective chemotherapeutics: Primary screen using the drug-selected MDR subline cells KB-V1 | KB-V1 MDR cells viability, CellTiter-Glo, 72 h | Potency, µM (titrated, usually from 46.1 µM), hits mostly cytotoxic | 400,000 compounds, 3.4% hits | AID 1347076, 2019; note: % is set by controls: 0 for no effect and ±100 for the full control effect; nearly all actives have a fitted effect of over 60% in size
#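 KB-V1, DMEM (no phenol red) + 10% FBS; cpd pin-transferred, titration series; 72 h, 37 degrees C; CellTiter-Glo, luminescence. Data normalized, curve-fit.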
# TSG101-PTAP inh: qHTS Assay for Iinhibitors of HIV-1 Budding by Blocking the Interaction of PTAP/TSG101; Tumor susceptibility gene 101 protein (Homo sapiens), Q99816; Potency, µM (doses to about 115 µM), for inactives: at the top dose activity change, negative = inhibition, hits mostly inhibitors; 340,000 tested, under 10 active; Fluorescence polarization, FITC-PTAP peptide / Tsg101 binding; active = well fitted inhibition curve with a large enough effect in the main read-out, with a control signal flat, not every such curve was filed as active; inconclusive = small, poorly fitted or top-dose-only effect, or effect the other way, or a change in a side signal; inactive = no such curve, though single readings can be large or run the other way; note: % of control where 0% means no effect
# Target sequence (Q99816 whole entry, looked up): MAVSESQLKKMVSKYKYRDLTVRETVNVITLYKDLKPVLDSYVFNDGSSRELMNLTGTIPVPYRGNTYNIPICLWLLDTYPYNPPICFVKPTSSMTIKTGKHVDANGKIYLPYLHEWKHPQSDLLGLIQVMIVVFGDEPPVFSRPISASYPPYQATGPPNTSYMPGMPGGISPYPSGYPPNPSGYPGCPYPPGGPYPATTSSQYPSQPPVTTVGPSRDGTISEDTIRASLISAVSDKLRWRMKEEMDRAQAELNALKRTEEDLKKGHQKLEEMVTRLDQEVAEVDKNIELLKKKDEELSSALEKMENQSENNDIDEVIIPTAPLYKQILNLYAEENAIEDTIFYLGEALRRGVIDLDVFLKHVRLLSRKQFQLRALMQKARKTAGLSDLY
#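 Fluorescence polarization binding of Tsg101 binding domain (10 uM final) to FITC-labeled PTAP peptide (50 nM final) in HEPES pH 7.5 buffer with NaCl, Tween 20, EDTA, TCEP. Compounds added before peptide; binding 20 min at RT.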
# MCF10A rerep: A quantitative high throughput screen for small molecules that induce DNA re-replication in MCF 10a normal breast cells; MCF 10A DNA re-replication, Hoechst nuclear intensity, 48 h; Potency, µM (series often up to 46.1 µM), for the others: top-dose activity, positive = re-replication, hits mostly activators; 350,000 compounds, 2.9% hits; note: % of control where 0% means no effect; nearly all actives have a fitted effect of over 50% in size
# SW480 rerep: A quantitative high throughput screen for small molecules that induce DNA re-replication in SW480 colon adenocarcinoma cells; 340,000 compounds, 1.8% hits; AID 624297, 2012; Potency, µM (series often up to 46.1 µM), inactives show at the top dose re-replication activation, usual class: activators; SW480 DNA re-replication, Hoechst DNA content imaging, 48 h; note: % of control where 0% means no effect; nearly all actives have a fitted effect of over 55% in size
#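 SW480 cells exposed to compounds for 48 hr at 37 C, 5% CO2, then Hoechst-stained 40 min. Nuclear DNA content imaged by fluorescence scanning (405 nm excitation, 500-530 nm emission); re-replication scored as increased high-intensity nuclei.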
# * = called active by the depositor; i = inactive; ? = inconclusive; · = no result shown; ! = repeats disagree; [ ] = another dose, or the depositor's remark. Sampled rows, rich in hits. Any-hit rate of the full collection: about 6.6%. Unless noted, calls come from the whole dose curve; as a rule, active = well fitted curve in the direction sought with a large enough effect; inconclusive = small, poorly fitted or top-dose-only effect, or another doubt; inactive = no such curve, though single readings can be large; an effect the other way counts as inactive or inconclusive. Potency is the fitted concentration of half-maximal effect.
SMILES,KB-3-1 tox,RGS4 inhibitor,KB-V1 cytotox,TSG101-PTAP inh,MCF10A rerep,SW480 rerep
C[C@H](N)Cc1cnc[nH]1,·,0.0%[56.9 µM],·,·,·,·
c1ccc(Cn2ccnc2)cc1,i,-25.6%,i,-0.5%,3.9%,-7.7%
CC12CCC3C4CCC(=O)C(O)=C4CCC3C1CCC2OC(=O)CCC1CCCC1 (configuration not stated),·,·,·,·,1.7%,-3.6%
CCOC(=O)[C@]12Cc3cc(Cl)ccc3[C@H]1N(C)C(=O)c1cc(OC)ccc12,2.59µM*,·,4.11µM*,·,·,·
CCOCCSc1nc2c(c(-c3cccs3)c1C#N)CC/C2=C/c1cccs1,i,-12.7%,i,?,?,?
COC1CC(=C(c2cccs2)c2cccs2)C[N+](C)(C)C1 (configuration not stated),·,·,·,·,1.7%,-3.3%
Cc1ccc(Cn2cccc(C(=O)Nc3ccc4c(c3)OCCO4)c2=O)cc1,i,?,?,·,·,·
CC(C)c1oc(=O)cc2c1[C@@H](O)[C@H]1OC(=O)[C@@]3(C)CC[C@@H](O)[C@@]2(C)C13 (some centres not stated),7.31µM*,7.3%,i,0.6%,11.9%,?
COc1ccc(NC(=O)c2cn(CCC#N)nc2-c2ccc(OC)c(OC)c2)cc1,i,-12.3%,i,-6.2%,6.51µM*,-42.8%
COc1ccc(-[n+]2c(-c3ccccc3)cc(-c3ccc(C)cc3)cc2-c2ccccc2)cc1,2.59µM*,-8.6%[56.9 µM],i,-1.0%,?,?
CC1CC(C)(O)CC(C(O)CC2CC(=O)NC(=O)C2)C1=O (configuration not stated),0.92µM*,10.0%,6.51µM*,-0.2%,?,?
COC1=C[C@@H]2C3=C([C@@H]2C1=O)[C@@H](NC(C)=O)CCc1cc(OC)c(OC)c(OC)c13,i,-8.2%,i,1.0%,-6.7%,-37.3%
COc1cc2c(cc1OC)-c1c(OC)c(OC)c(C=O)c3c1[C@H](C2)N(C)CC3,·,i,·,·,·,·
COC(=O)C1=C(c2ccccc2OCc2ccccc2)C[C@@H]2CC[C@H]1N2C(=O)NCc1ccc(C(C)(C)C)cc1,?,2.4%,i,-1.5%,?,-2.6%
O=C(Nc1ccc2c(c1)OCO2)c1cccn(Cc2ccccc2)c1=O,i,-20.5%,i,·,·,·
Cc1cc(C)cc(C(=O)OC2CC3CCC(C2)N3C)c1 (configuration not stated),·,·,·,·,?,-4.5%
CCOc1cc2c(cc1OCC)-n1cccc1C(c1ccc(C(C)C)cc1)NC2 (configuration not stated),?,-18.6%,?,-0.9%,18.4µM*,?
CC(C)(c1ccc(OCC2CO2)cc1)c1ccc(OCC2CO2)cc1 (configuration not stated),·,i,·,·,·,·
CC(=O)O[C@@H]1/C=C/[C@](C)(O)C[C@@H](C)C/C=C/[C@H]2[C@H](O)C(C)=C(C)[C@H]3[C@H](Cc4ccccc4)NC(=O)[C@@]123,?,10.7%,i,-6.4%,?,18.4µM*
Cc1ccc2cc(C=C(C#N)C#N)c(Cl)nc2c1,?,?,?,-7.2%,7.31µM*,?
CCOC(=O)C1(c2ccccc2)CCN(CC(=O)Nc2ccc(C)cc2)CC1,i,-10.4%[56.9 µM],?,-3.7%,7.5%,?
CC(=O)Nc1ccccc1C(=O)OCc1ccc(C(=O)c2ccccc2)cc1,?,22.6%,6.51µM*,-6.1%,?,25.0%
CCOC(=O)C1C(=O)N(C)C2(C)CC1c1cc(OC)ccc1O2 (configuration not stated),i,15.1%,i,-2.9%,4.0%,5.9%
CCOC(=O)[C@]12Cc3ccc(C)cc3[C@H]1N(C1CCCCC1)C(=O)c1ccccc12,1.16µM*,·,2.31µM*,·,·,·
COc1cc2c(cc1/C=C/[N+](=O)[O-])OCO2,?,?,i,1.8%,?,?
SMILES,KB-3-1 tox,RGS4 inhibitor,KB-V1 cytotox,TSG101-PTAP inh,MCF10A rerep,SW480 rerep
Cc1cc(NC(=O)COC(=O)c2c(C)nn(Cc3ccccc3)c2C)no1,?,-12.6%,?,1.6%,-0.4%,2.9%[9.22 µM]
O=C(c1cc(C(=O)NCc2ccc(Cl)cc2)c(=O)n(Cc2ccc(Cl)cc2)c1)c1cc(F)ccc1O,?,-9.2%,7.31µM*,-0.8%,11.3%,11.2%
CCOC(=O)[C@]12Cc3cc(N(C)C)ccc3[C@H]1N(Cc1ccccc1)C(=O)c1ccccc12,?,-12.7%,?,-2.1%,15.1%,-1.1%
Oc1ccc(Cl)cc1Sc1cc(Cl)ccc1O,?,-2.0%,?,0.0%,?,?
Cc1ccc(O)c(C(=O)c2cc(C(=O)NCCC(C)C)c(=O)n(CCC(C)C)c2)c1,i,5.4%,?,?,?,?
CC(C)C(Br)C(=O)NC(N)=O (configuration not stated),·,·,·,·,1.8%,-2.7%
O=C1CC2OCC=C3CN4CC[C@]56c7ccccc7N1[C@H]5[C@H]2C3C[C@H]46 (some centres not stated),·,222.0%[56.9 µM],·,·,·,·
CCOC(=O)[C@]12Cc3cc(Cl)ccc3[C@H]1N(Cc1ccccc1)C(=O)c1ccccc12,?,10.1%,23.1µM*!,-6.4%,-48.7%,1.9%[9.22 µM]
COc1ccc(/C=N\NC(=O)c2cccc(F)c2)cc1COc1ccccc1,i,-24.1%,?,-4.2%,?,1.46µM*
Cc1ccc(-c2cc(-c3ccccc3)cc(-c3ccccc3)[n+]2-c2ccc(C(=O)O)cc2)cc1,i,8.2%,i,-8.5%,-0.3%,?
CC(C)c1cccc(C(C)C)c1OCCn1ccnc1,i,2.5%,23.1µM*,1.2%,-0.8%,?
CN1C(=O)/C(=C/C=C/c2ccco2)C(=O)NC1=S,i,-38.5%[11.4 µM],i,0.4%,8.8%,?
Cc1ccc(C2C(=O)NC(=O)NC2=O)cc1,i,-5.9%,i,-1.1%,-1.9%,18.4µM*
CCCCCSc1cc(OC)c(CCN)cc1OC,20.6µM*,-6.3%,?,-7.2%,?,16.4µM*
O=[As]O[As]=O (configuration not stated),·,·,·,·,10.6%,3.9%
